Test results published in paper PMC7862700, “An all-to-all approach to the identification of sequence-specific readers for epigenetic DNA modifications on cytosine”.

Experiments:
Test in all cases: DAPPL (digital affinity profiling via proximity ligation, sequencing); 10 mM Tris-HCl pH 7.5, 50 mM NaCl, 1 mM DTT, 4% glycerol, room temperature, 30 min; GST-TFs on glutathione beads, 16-mer random dsDNA library, 0.1% formaldehyde crosslink after washing; high values mean tight binding
Details in all cases: protein: recombinant; tags: N-terminal GST; dsDNA, one strand shown
FLI1 = target: T1, FLI1 (Homo sapiens, UniProt Q01543 1-452)
T1 sequence: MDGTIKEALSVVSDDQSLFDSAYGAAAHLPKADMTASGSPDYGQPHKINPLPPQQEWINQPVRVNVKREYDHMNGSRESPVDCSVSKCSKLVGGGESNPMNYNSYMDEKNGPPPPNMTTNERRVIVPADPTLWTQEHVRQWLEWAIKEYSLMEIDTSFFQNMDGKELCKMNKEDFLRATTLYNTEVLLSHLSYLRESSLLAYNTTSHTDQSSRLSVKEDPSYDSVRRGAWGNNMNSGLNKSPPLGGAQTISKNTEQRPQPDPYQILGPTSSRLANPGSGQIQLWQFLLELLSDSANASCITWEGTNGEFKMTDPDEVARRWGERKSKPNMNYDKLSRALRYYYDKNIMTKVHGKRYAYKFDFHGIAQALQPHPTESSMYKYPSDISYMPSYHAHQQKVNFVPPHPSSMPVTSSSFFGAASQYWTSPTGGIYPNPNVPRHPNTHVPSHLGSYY
In short: (§1)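 Pools were built from human transcription factors expressed in yeast as GST fusions, captured on glutathione beads and DNA-barcoded, along with a tag-only sample. Incubation with 200 nmole of a 16-mer random double-stranded DNA library lasted 30 min at room temperature in Tris/NaCl/DTT/glycerol buffer, and was followed by washing, 0.1% formaldehyde crosslinking, proximity ligation, PCR amplification and Illumina NextSeq500 sequencing. Binding signal is the quotient of each hexamer's read frequency for a factor and its frequency for the tag-only sample.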

ELK1 = target: T2, ELK1 (Homo sapiens, UniProt P19419 1-428)
T2 sequence: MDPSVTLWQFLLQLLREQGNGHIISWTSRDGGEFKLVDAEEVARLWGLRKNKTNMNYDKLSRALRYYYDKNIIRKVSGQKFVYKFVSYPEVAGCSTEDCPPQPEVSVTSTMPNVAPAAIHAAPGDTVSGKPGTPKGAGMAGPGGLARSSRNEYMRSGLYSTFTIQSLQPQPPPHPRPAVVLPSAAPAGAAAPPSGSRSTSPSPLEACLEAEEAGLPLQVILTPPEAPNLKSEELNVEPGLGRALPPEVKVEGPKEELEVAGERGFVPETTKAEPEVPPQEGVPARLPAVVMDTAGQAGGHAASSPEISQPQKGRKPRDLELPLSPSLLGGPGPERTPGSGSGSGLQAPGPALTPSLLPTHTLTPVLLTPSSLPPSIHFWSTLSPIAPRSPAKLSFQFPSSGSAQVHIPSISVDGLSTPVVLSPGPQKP
In short: as §1

GABPA = target: T3, GABPA (Homo sapiens, UniProt Q06546 1-454)
T3 sequence: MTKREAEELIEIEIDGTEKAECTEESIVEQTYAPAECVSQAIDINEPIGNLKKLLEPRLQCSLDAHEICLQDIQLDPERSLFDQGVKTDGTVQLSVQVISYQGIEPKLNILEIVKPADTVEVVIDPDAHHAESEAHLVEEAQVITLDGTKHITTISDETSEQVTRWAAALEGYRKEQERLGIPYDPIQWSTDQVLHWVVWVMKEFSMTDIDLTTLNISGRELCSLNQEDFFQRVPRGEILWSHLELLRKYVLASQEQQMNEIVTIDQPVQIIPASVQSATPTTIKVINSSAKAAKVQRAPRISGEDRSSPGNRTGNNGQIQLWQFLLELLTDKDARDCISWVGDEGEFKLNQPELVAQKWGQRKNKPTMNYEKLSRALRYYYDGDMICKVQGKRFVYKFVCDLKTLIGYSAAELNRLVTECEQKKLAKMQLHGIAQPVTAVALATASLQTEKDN
In short: as §1

ERG = target: T4, ERG (Homo sapiens, UniProt P11308 1-479)
T4 sequence: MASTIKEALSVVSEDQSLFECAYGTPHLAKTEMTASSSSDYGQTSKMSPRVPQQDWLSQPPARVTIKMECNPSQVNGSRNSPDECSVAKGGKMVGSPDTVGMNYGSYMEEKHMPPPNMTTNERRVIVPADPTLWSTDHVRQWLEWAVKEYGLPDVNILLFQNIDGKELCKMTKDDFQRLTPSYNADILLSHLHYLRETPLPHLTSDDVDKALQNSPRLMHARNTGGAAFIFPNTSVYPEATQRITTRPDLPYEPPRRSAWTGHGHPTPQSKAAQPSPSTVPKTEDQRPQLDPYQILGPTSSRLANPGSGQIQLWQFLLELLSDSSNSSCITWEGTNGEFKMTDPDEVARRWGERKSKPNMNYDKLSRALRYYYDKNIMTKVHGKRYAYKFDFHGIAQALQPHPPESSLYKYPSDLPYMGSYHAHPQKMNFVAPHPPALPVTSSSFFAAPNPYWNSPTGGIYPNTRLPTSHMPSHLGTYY
In short: as §1

ELF1 = ELF1 (Homo sapiens, UniProt P32519 1-619)
In short: as §1

SPI1 = SPI1 (Homo sapiens, UniProt P17947 1-270)
In short: as §1

SPIB = SPIB (Homo sapiens, UniProt Q01892 1-262)
In short: as §1

ELK3 = target: T5, ELK3 (Homo sapiens, UniProt P41970 1-407)
T5 sequence: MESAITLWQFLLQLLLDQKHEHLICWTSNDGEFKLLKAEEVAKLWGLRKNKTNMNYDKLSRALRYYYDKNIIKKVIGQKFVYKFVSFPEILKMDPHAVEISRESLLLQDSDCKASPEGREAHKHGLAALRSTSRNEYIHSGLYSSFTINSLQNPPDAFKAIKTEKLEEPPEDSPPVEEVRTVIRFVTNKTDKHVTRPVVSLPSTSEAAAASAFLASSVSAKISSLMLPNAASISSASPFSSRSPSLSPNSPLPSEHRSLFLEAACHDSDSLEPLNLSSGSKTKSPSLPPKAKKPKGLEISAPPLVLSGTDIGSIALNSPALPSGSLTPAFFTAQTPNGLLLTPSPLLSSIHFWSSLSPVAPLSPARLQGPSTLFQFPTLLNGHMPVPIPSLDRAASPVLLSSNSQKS
In short: as §1

ETV5 = ETV5 (Homo sapiens, UniProt P41161 1-510)
In short: as §1

ELF3 = target: T6, ELF3 (Homo sapiens, UniProt P78545 1-371)
T6 sequence: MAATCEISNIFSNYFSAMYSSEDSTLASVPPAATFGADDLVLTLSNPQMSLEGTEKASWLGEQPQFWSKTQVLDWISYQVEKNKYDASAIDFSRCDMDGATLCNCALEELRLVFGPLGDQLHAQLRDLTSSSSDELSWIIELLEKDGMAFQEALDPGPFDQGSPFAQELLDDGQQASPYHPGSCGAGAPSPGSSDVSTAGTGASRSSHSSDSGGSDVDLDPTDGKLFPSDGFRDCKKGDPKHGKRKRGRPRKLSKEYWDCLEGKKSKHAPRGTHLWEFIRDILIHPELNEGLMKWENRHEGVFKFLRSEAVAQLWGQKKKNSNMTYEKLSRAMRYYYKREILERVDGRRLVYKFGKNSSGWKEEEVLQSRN
In short: as §1

ETV3L = target: T7, ETV3L (Homo sapiens, UniProt Q6ZN32 1-361)
T7 sequence: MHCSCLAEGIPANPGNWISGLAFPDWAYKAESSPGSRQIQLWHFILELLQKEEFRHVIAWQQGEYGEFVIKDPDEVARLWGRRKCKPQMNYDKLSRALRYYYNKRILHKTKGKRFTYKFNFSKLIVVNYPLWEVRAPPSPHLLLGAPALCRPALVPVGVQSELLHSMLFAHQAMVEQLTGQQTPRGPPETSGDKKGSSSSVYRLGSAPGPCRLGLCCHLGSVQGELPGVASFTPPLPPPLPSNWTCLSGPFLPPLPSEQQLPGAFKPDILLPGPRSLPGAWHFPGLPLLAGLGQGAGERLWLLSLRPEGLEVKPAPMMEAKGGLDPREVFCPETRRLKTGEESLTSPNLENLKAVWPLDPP
In short: as §1

ETS2 = target: T8, ETS2 (Homo sapiens, UniProt P15036 1-469)
T8 sequence: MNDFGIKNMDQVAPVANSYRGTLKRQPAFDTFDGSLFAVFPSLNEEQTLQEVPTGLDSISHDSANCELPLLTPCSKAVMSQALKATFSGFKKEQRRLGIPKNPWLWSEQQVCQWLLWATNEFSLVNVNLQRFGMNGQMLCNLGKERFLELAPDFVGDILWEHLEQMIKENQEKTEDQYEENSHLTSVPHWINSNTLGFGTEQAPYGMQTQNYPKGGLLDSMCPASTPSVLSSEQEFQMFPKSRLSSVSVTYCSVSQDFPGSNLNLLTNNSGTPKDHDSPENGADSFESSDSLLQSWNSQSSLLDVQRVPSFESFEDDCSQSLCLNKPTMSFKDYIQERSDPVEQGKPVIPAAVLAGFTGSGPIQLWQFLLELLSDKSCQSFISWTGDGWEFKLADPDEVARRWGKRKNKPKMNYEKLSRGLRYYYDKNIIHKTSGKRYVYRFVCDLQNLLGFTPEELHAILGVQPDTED
In short: as §1

ETV7 = target: T9, ETV7 (Homo sapiens, UniProt Q9Y603 1-341)
T9 sequence: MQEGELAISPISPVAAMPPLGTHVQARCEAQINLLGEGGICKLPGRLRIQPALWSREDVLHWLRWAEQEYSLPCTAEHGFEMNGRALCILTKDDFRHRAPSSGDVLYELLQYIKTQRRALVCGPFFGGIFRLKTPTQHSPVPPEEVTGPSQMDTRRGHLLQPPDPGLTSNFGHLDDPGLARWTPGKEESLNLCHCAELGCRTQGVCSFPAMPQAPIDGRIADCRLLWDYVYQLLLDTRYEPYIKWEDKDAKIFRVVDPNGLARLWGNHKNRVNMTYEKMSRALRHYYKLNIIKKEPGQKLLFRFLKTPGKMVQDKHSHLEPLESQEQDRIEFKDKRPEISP
In short: as §1

ETV3 = target: T10, ETV3 (Homo sapiens, UniProt P41162-2 1-143)
T10 sequence: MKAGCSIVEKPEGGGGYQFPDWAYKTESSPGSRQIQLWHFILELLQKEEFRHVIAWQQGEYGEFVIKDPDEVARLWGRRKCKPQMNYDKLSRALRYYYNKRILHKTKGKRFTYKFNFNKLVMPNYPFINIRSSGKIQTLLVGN
In short: as §1

ETV6 = ETV6 (Homo sapiens, UniProt P41212 1-452)
In short: as §1

ELF1, sequence (P32519 whole entry): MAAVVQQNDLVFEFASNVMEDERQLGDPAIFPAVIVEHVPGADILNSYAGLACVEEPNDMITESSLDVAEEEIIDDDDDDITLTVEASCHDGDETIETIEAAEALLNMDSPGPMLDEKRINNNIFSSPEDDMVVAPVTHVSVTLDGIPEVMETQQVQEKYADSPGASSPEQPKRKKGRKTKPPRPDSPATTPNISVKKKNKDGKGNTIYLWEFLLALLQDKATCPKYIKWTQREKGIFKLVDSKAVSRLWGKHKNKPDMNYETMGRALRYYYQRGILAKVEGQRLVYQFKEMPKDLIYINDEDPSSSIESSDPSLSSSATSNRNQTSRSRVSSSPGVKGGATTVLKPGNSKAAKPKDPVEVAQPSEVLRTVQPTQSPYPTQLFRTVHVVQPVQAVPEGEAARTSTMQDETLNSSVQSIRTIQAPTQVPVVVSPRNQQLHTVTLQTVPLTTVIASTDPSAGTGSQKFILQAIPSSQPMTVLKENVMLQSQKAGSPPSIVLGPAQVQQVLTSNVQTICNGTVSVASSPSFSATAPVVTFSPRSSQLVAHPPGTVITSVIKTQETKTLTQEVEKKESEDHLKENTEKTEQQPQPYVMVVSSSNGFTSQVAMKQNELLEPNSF
SPIB, sequence (Q01892 whole entry): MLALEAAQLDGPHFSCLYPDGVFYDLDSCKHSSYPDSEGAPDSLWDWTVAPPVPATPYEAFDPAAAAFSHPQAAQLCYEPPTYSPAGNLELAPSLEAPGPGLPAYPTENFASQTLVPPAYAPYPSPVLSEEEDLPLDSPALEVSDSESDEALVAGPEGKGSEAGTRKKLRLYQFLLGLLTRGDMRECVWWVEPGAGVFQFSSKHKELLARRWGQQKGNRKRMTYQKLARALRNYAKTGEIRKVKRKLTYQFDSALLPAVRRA
ETV5, sequence (P41161 whole entry): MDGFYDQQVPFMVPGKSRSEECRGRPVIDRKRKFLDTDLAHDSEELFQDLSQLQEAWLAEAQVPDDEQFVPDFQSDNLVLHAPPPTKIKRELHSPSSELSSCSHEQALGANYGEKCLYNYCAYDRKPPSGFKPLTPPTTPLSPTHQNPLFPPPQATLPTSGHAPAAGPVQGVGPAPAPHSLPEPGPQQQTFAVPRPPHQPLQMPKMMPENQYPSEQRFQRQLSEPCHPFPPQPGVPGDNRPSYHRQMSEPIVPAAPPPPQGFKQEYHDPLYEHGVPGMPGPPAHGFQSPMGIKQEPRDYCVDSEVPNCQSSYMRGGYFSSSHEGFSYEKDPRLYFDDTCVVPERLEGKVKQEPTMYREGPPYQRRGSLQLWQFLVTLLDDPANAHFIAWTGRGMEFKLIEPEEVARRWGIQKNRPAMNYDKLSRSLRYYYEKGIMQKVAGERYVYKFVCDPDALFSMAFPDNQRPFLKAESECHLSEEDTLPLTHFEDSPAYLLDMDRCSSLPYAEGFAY
ETV6, sequence (P41212 whole entry): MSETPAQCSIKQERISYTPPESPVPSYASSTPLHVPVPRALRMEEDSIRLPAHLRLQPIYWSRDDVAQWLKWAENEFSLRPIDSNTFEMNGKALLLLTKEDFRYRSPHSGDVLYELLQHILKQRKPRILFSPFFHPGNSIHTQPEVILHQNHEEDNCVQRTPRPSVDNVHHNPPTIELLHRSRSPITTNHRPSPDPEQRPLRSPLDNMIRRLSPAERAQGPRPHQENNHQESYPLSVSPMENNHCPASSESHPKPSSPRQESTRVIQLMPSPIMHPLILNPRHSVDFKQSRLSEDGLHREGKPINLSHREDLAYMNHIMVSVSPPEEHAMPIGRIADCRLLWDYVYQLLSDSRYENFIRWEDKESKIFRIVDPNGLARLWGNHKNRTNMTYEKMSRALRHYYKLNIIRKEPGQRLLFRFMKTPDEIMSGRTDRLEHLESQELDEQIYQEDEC

Sequence: ATGGCG
- binding signal (FLI1): 1 fold enrichment (6-mer frequency, TF over GST control)
- binding signal (ELK1): 1.05 fold enrichment (6-mer frequency, TF over GST control)
- binding signal (GABPA): 1.04 fold enrichment (6-mer frequency, TF over GST control)
- binding signal (ERG): 1.02 fold enrichment (6-mer frequency, TF over GST control)
- binding signal (ELF1): 1.06 fold enrichment (6-mer frequency, TF over GST control)
- binding signal (SPI1): 1.03 fold enrichment (6-mer frequency, TF over GST control)
- binding signal (SPIB): 1.01 fold enrichment (6-mer frequency, TF over GST control)
- binding signal (ELK3): 1.01 fold enrichment (6-mer frequency, TF over GST control)
- binding signal (ETV5): 1.02 fold enrichment (6-mer frequency, TF over GST control)
- binding signal (ELF3): 1.03 fold enrichment (6-mer frequency, TF over GST control)
- binding signal (ETV3L): 1.03 fold enrichment (6-mer frequency, TF over GST control)
- binding signal (ETS2): 1.11 fold enrichment (6-mer frequency, TF over GST control)
- binding signal (ETV7): 1.01 fold enrichment (6-mer frequency, TF over GST control)
- binding signal (ETV3): 1.09 fold enrichment (6-mer frequency, TF over GST control)
- binding signal (ETV6): 1.05 fold enrichment (6-mer frequency, TF over GST control)
